Measured values from PubChem BioAssay (EPA / NIEHS).
The source made the active and inactive calls. Rule for the calls: active = hit-call score of the fitted dose curve at least 0.9, where 1 is the maximum; inactive = score below 0.9.

How the values were obtained:
[1] = read-out: Interleukin-6 (IL6), IL6 (gene 3569); test: BSK_CASM3C_IL6: BioMAP Diversity Plus: CASM3C Assay for Interleukin-6 (IL6) Biomarker Activity for (AID 2283040); details: primary human coronary artery smooth muscle cells; actives raise or lower the signal
[2] = read-out: Tissue plasminogen activator (tPA), PLAT (gene 5327); test: BSK_BE3C_tPA: BioMAP Diversity Plus: BE3C Assay for Tissue plasminogen activator (tPA) Biomarker Activity (AID 2283041); details: primary human bronchial epithelial cells; actives raise or lower the signal;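 note: tPA level quantified by ELISA one day after compound addition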
Procedure, shortened: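 Using human lung primary bronchial epithelial cells, tPA was measured by ELISA 24 h after dosing; data fitted relative to DMSO.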

[3] = read-out: Interleukin-8 (IL8), CXCL8 (gene 3576); test: BSK_CASM3C_IL8: BioMAP Diversity Plus: CASM3C Assay for Interleukin-8 (IL8) Biomarker Activity (AID 2283042); details: primary human coronary artery smooth muscle cells; actives raise or lower the signal;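 note: IL-8 protein level quantified by ELISA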
[4] = read-out: Human Leukocyte Antigen - DR isotype (HLADR), HLA-DRA (gene 3122); test: BSK_CASM3C_HLADR: BioMAP Diversity Plus: CASM3C Assay for Human Leukocyte Antigen - DR isotype (HLADR) Biomarker Activity (AID 2283043); details: primary human coronary artery smooth muscle cells; actives raise or lower the signal;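 note: cell-surface HLA-DR protein level quantified by ELISA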
[5] = read-out: Macrophage colony-stimulating factor (MCSF), CSF1 (gene 1435); test: BSK_CASM3C_MCSF: BioMAP Diversity Plus: CASM3C Assay for Macrophage colony-stimulating factor (MCSF) Biomarker Activity (AID 2283044); details: primary human coronary artery smooth muscle cells; actives raise or lower the signal;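 note: M-CSF protein amount quantified by ELISA after 24 h exposure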
[6] = read-out: Low-density lipoprotein receptor (LDLR), LDLR (gene 3949); test: BSK_CASM3C_LDLR: BioMAP Diversity Plus: CASM3C Assay for Low-density lipoprotein receptor (LDLR) Biomarker Activity (AID 2283045); details: primary human coronary artery smooth muscle cells; actives raise or lower the signal;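 note: LDLR protein level on the cell surface quantified by ELISA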
[7] = read-out: Monocyte Chemoattractant Protein-1 (MCP1), CCL2 (gene 6347); test: BSK_CASM3C_MCP1: BioMAP Diversity Plus: CASM3C Assay for Monocyte Chemoattractant Protein-1 (MCP1) Biomarker Activity (AID 2283046); details: primary human coronary artery smooth muscle cells; actives raise or lower the signal;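 note: MCP-1 level quantified by ELISA 24 h after dosing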
[8] = BSK_CASM3C_Proliferation: Cell Proliferation Assessment in the BioMAP Diversity Plus: CASM3C Assay (AID 2283047); details: primary human coronary artery smooth muscle cells;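 note: sulforhodamine B total protein stain as relative cell number at 560 nm; sub-confluent cells exposed 48 h before staining; fitted both ways against DMSO so gain or loss of cell number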
[9] = read-out: Monokine induced gamma interferon (MIG), CXCL9 (gene 4283); test: BSK_CASM3C_MIG: BioMAP Diversity Plus: CASM3C Assay for Monokine induced gamma interferon (MIG) Biomarker Activity (AID 2283048); details: primary human coronary artery smooth muscle cells; actives raise or lower the signal;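 note: MIG protein level measured by ELISA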
[10] = read-out: serum amyloid A (SAA), SAA1 (gene 6288); test: BSK_CASM3C_SAA: BioMAP Diversity Plus: CASM3C Assay for serum amyloid A (SAA) Biomarker Activity (AID 2283049); details: primary human coronary artery smooth muscle cells; actives raise or lower the signal;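 note: SAA protein level quantified by ELISA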
[11] = BSK_CASM3C_SRB: Viability Assessment in the BioMAP Diversity Plus: CASM3C Assay (AID 2283050); details: primary human coronary artery smooth muscle cells;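 note: total protein by SRB staining as cytotoxicity measure in parallel cultures; cells exposed to compound for 24 h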
[12] = read-out: Thrombomodulin, THBD (gene 7056); test: BSK_CASM3C_Thrombomodulin: BioMAP Diversity Plus: CASM3C Assay for Thrombomodulin Biomarker Activity (AID 2283051); details: primary human coronary artery smooth muscle cells; actives raise or lower the signal;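 note: thrombomodulin protein level measured by ELISA 24 h after dosing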
[13] = read-out: Tissue Factor, F3 (gene 2152); test: BSK_CASM3C_TissueFactor: BioMAP Diversity Plus: CASM3C Assay for Tissue Factor Biomarker Activity (AID 2283052); details: primary human coronary artery smooth muscle cells; actives raise or lower the signal;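 note: cell surface tissue factor protein level read by ELISA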
[14] = read-out: Interferon-gamma inducible Protein 10 (IP10), CXCL10 (gene 3627); test: BSK_hDFCGF_IP10: BioMAP Diversity Plus: hDFCGF Assay for Interferon-gamma inducible Protein 10 (IP10) Biomarker Activity (AID 2283053); details: primary human foreskin fibroblasts; actives raise or lower the signal
Procedure, shortened: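 Chemical-treated human skin fibroblasts (primary) were sampled at 24 h for IP-10 by ELISA. Both increases and decreases relative to DMSO were scored.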

[15] = read-out: Urokinase-type plasminogen activator receptor (uPAR), PLAUR (gene 5329); test: BSK_CASM3C_uPAR: BioMAP Diversity Plus: CASM3C Assay for Urokinase-type plasminogen activator receptor (uPAR) Biomarker Activity (AID 2283054); details: primary human coronary artery smooth muscle cells; actives raise or lower the signal;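 note: cell-surface uPAR protein level quantified by ELISA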
[16] = read-out: Vascular cell adhesion molecule 1 (VCAM1), VCAM1 (gene 7412); test: BSK_CASM3C_VCAM1: BioMAP Diversity Plus: CASM3C Assay for Vascular cell adhesion molecule 1 (VCAM1) Biomarker Activity (AID 2283055); details: primary human coronary artery smooth muscle cells; actives raise or lower the signal;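 note: VCAM-1 protein level quantified by ELISA on the cells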
[17] = read-out: Collagen III, COL3A1 (gene 1281); test: BSK_hDFCGF_CollagenIII: BioMAP Diversity Plus: hDFCGF Assay for Collagen III Biomarker Activity (AID 2283056); details: primary human foreskin fibroblasts; actives raise or lower the signal
Procedure, shortened: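 Cells: human foreskin fibroblasts, primary. Dosing followed by 24 h incubation, then ELISA for collagen III. Both increases and decreases scored relative to DMSO.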

[18] = read-out: Epidermal growth factor receptor (EGFR), EGFR (gene 1956); test: BSK_hDFCGF_EGFR: BioMAP Diversity Plus: hDFCGF Assay for Epidermal growth factor receptor (EGFR) Biomarker Activity (AID 2283057); details: primary human foreskin fibroblasts; actives raise or lower the signal
Procedure, shortened: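 Cell-based multiplexed assay in primary human foreskin fibroblasts. EGFR is read by ELISA 24 h after treatment and compared with DMSO controls.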

[19] = read-out: Interleukin-8 (IL8), CXCL8 (gene 3576); test: BSK_hDFCGF_IL8: BioMAP Diversity Plus: hDFCGF Assay for Interleukin-8 (IL8) Biomarker Activity (AID 2283058); details: primary human foreskin fibroblasts; actives raise or lower the signal
Procedure, shortened: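 IL-8 levels from compound-treated primary human fibroblasts were read by ELISA at 24 h, with DMSO serving as baseline for bidirectional fitting.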

[20] = BSK_hDFCGF_Proliferation: Cell Proliferation Assessment in the BioMAP Diversity Plus: hDFCGF Assay (AID 2283059); details: primary human foreskin fibroblasts;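 note: curves fitted for both rise and fall of signal versus DMSO baseline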
Procedure, shortened: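 Primary human foreskin fibroblasts, sub-confluent; […]; 10% TCA fix, 0.1% SRB stain, A560 total protein. Gain/loss fitted bidirectionally vs DMSO control.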

Measured: AC50

CCCCCCC=O
inactive: [1] | [2] | [3] | [4] | [5] | [6] | [7] | [9] | [10] | [11] | [12] | [13] | [14] | [15] | [16] | [17] | [18] | [19] | [20]
active: [8] 0.22 µM

CC(Cl)COP(=O)(OCC(C)Cl)OCC(C)Cl (configuration not stated)
active: [8] 0.159 µM
inactive: [1] | [2] | [3] | [4] | [5] | [6] | [7] | [9] | [10] | [11] | [12] | [13] | [14] | [15] | [16] | [17] | [18] | [19]

CC(C)c1cccc(C(C)C)c1N
inactive: [1] | [2] | [3] | [4] | [5] | [6] | [7] | [8] | [9] | [10] | [11] | [12] | [13] | [14] | [15] | [16] | [17] | [18] | [19]

C=CC(=O)OCCCCCCCC(C)C
inactive: [1] | [2] | [3] | [4] | [5] | [6] | [7] | [8] | [9] | [10] | [11] | [12] | [13] | [14] | [15] | [17] | [18] | [19]
active: [16] 20 µM

C1CNCCN1
inactive: [1] | [2] | [3] | [4] | [5] | [6] | [7] | [8] | [9] | [10] | [11] | [12] | [13] | [14] | [15] | [16] | [17] | [18] | [19]

C=CC(=O)OCC(C)OCC(C)OCC(C)OC(=O)C=C (configuration not stated)
inactive: [2] | [3] | [6] | [12]
active: [1] 16.1 µM | [4] 14.9 µM | [5] 25.2 µM | [7] 20 µM | [8] 20 µM | [9] 29.1 µM | [10] 5.95 µM | [11] 20 µM | [13] 2.28 µM | [14] 14.4 µM | [15] 8.9 µM | [16] 15.3 µM | [17] 35.7 µM | [18] 33.4 µM | [19] 33.1 µM

O=C(Cl)c1c(Cl)c(Cl)c(C(=O)Cl)c(Cl)c1Cl
inactive: [1] | [2] | [3] | [4] | [5] | [6] | [7] | [8] | [9] | [10] | [11] | [12] | [13] | [14] | [15] | [16] | [17] | [18] | [20]

CCOC(=O)C1=NN(c2ccc(Cl)cc2Cl)C(C)(C(=O)OCC)C1 (configuration not stated)
inactive: [1] | [2] | [3] | [4] | [5] | [6] | [7] | [8] | [9] | [10] | [11] | [12] | [13] | [14] | [15] | [16] | [18] | [19]
active: [17] 20 µM

CCCCCCCCC(CO)CCCCCC (configuration not stated)
active: [17] 4.17 µM | [20] 4.06 µM
inactive: [1] | [2] | [3] | [4] | [5] | [6] | [7] | [8] | [9] | [10] | [11] | [12] | [13] | [14] | [15] | [16] | [18]

CCOC(=O)C1=NOC(c2ccccc2)(c2ccccc2)C1
inactive: [1] | [2] | [3] | [4] | [5] | [6] | [7] | [8] | [9] | [10] | [11] | [12] | [13] | [14] | [15] | [17] | [18] | [19]
active: [16] 20 µM

CCCCCCOC(=O)CCCCC(=O)OCCCCCC
inactive: [1] | [2] | [3] | [4] | [5] | [6] | [7] | [8] | [9] | [10] | [11] | [12] | [13] | [14] | [15] | [16] | [17] | [18] | [19] | [20]

Oc1c(Cl)cc(Cl)c(Cl)c1Cl
inactive: [2] | [3] | [4] | [5] | [6] | [7] | [8] | [9] | [10] | [11] | [12] | [13] | [15] | [18]
active: [1] 0.383 µM | [14] 31.1 µM | [16] 3.97 µM | [17] 10.4 µM | [20] 27.7 µM

Nc1ccc(C(=O)O)cc1
inactive: [1] | [2] | [3] | [4] | [5] | [6] | [7] | [8] | [9] | [10] | [11] | [12] | [13] | [14] | [15] | [16] | [17] | [18] | [19]

CCNc1nc(NC(C)(C)C)nc(OC)n1
inactive: [1] | [2] | [3] | [4] | [5] | [6] | [7] | [8] | [9] | [10] | [11] | [12] | [13] | [14] | [15] | [16] | [17] | [18]
